# Assay results published in PubChem BioAssay (NCATS).
# Records with an inconclusive call do not appear. Some structures have more than one record in an assay (separate samples or runs), and their calls can disagree. Activity calls are given as the source filed them. Calls come from the whole dose curve; as a rule, active = well fitted inhibition curve with a large enough effect; inconclusive = small, poorly fitted or top-dose-only effect; inactive = flat fitted curve, though single readings scatter.
# Molecular target: Voltage-gated inwardly rectifying potassium channel KCNH2 (Homo sapiens) (UniProt Q12809)
# Sequence (Q12809 whole entry, looked up): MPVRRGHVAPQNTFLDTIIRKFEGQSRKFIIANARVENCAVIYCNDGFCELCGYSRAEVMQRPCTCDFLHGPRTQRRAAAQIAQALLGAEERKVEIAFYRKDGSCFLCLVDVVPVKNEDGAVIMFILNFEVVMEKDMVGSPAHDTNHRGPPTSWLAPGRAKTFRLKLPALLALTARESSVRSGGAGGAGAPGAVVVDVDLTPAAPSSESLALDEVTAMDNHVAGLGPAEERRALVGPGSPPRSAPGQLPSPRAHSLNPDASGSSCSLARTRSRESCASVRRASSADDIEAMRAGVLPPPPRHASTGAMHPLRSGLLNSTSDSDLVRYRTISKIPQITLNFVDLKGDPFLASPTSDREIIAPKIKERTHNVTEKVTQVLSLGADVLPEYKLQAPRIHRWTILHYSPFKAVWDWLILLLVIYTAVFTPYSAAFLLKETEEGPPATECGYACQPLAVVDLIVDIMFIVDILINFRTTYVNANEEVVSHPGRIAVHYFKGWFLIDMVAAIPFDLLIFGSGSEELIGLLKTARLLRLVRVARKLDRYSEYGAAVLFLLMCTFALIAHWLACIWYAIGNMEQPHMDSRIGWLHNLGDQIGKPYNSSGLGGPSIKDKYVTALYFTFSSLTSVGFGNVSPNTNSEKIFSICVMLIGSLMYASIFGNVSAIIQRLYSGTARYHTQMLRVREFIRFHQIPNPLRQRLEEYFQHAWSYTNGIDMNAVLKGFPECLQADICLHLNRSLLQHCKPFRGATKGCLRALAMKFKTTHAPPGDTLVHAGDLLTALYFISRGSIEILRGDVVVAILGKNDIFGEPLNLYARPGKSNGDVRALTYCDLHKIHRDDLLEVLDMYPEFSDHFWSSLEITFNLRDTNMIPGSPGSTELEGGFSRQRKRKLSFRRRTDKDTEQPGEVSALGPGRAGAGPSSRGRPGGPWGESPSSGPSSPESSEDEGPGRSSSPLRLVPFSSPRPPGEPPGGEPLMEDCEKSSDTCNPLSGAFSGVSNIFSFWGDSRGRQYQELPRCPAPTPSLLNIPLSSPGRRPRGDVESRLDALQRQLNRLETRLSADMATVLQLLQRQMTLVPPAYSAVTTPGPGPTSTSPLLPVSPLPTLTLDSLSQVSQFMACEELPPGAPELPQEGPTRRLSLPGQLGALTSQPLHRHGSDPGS
# Experiment: qHTS Assay for Small Molecule Inhibitors of the Human hERG Channel Activity (AID 588834);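 note: lower thallium flux fluorescence means stronger hERG block; nearly all actives have a fitted effect of over 50% in size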; for activity change, negative = inhibition: top concentration of the series differs between compounds
# Settings: U2OS BacMam hERG, FluxOR thallium flux fluorescence; series mostly up to 46.1 µM; activity change, negative = inhibition: at the top concentration
# From the text: NIH Chemical Genomics Center [NCGC]
# National Institutes of Environmental Health Sciences [NIEHS]
# National Toxicology Program [NTP]
# We have developed a 1536-well cell-based assay for quantitative high throughput screening (qHTS) to determine in vitro hERG channel blockage as a measure of cardio toxicity with small molecules. This particular assay uses the U2OS cell line which is derived from human osteosarcoma.
# NCGC Assay Protocol Summary:
# HERG assay (FluxORTM thallium flux assay) was initially developed by Invitrogen/Molecular Probes, and then miniaturized into 1536-well plate in a homogeneous format by NCGC. This assay measures the activity of potassium channel using thallium dye (FluxOR) flux as surrogate measurement for potassium into the cells with a FDSS-7000 kinetic plate reader (Hamamatsu Corp., Hamamatsu City, Japan). The hERG ion channel is transduced into mammalian cells (U2OS) using a baculovirus (Bacmam) construct harboring the hERG K+ ion channel. So far we screened LOPAC1280 library (Sigma), the NTP collection of 1408 compounds, and the NCGC Pharmaceutical Collection (NPC), in which many well defined HERG blockers are present. The rank order potencies of many of these compounds are similar to that of other HERG assays (membrane potential, Rb+ flux, patch clamp, etc). This quick and homogeneous assay is also found to be sensitive, specific, and robust.
# Using the FluxORTM thallium flux assay, the activity of potassium channel using thallium dye (FluxOR) flux as surrogate measurement for potassium into the cells was measured in the U2OS cell line transduced with hERG K+ ion channel using a baculovirus (Bacmam) using Opti-MEM medium (Invitrogen) containing 2% fetal calf serum (FCS, HyCone) following loading buffer addition, compound treatment for around 10 minutes and finally adding stimulation buffer. The assay was performed in black clear Kalypsys 1536-well plates. In the screen, Astemizole was used as positive controls. Library compounds were measured for their ability to cause hERG channel blockage in the cell line, as reflected by a decrease in fluorescence intensity, in a concentration-dependent manner. […] AC50 values were determined from concentration-response data modeled with the standard Hill equation.
# qHTS protocol for hERG-U2OS cellular assay
# [Step] [Parameter] [Value] [Description]
# 1. Day 1: Replace medium in 70-80% confluent T225 flask with 2.5 mL of hERG-BacMam virus plus 12.5 mL of phosphate buffered saline (PBS) (corresponding roughly to a multiplicity of infection ratio of 100 virus particles/cell)
# 2. Incubation: 4 hrs @ room Temperature in Dark
# 3. Reagent; Remove virus; wash once with 25 ml DPBS
# 4. Reagent; 35 ml culture medium
# 5. Incubation; 37 °C overnight
# 6. Day2: Reagent; 3 uL; 2000 U2OS cells/well
# 7. Time; 4 hr; 37 °C incubation
# 8. Loading buffer; 1 uL; 0.7X;
# 9. Incubation: 1hr @ RT in Dark.
# 12. Time; 10min; 37 °C incubation
# 13. Read fluorescence Intensity on FDSS for 10 Sec with 1 sec interval
# 14. Reagent; 1 uL; stimulation buffer
# 15. Read fluorescence Intensity on FDSS for 2 min with 1 sec interval
# 16. Detection; Fluorescence Intensity; FDSS
# % is set by controls: 0 for no effect and ±100 for the full control effect; potency is the fitted concentration of half-maximal effect.
SMILES,"activity change, negative = inhibition",Potency
C[N+]1(C)CCCCC1COC(=O)C(O)(c1ccccc1)c1ccccc1 (stereo not given),-1.79% (inactive),
CNc1ccc2oc(C[C@H]3O[C@@]4(CC[C@H]3C)O[C@H]([C@H](C)C(=O)c3ccc[nH]3)[C@H](C)C[C@H]4C)nc2c1C(=O)O,,3.16 µM (active)
C[C@]12CC[C@H]3[C@@H](CCC4=C(O)C(=O)CC[C@@H]43)[C@@H]1CC[C@@H]2OC(=O)CCC1CCCC1,-12.4% (inactive),
CC(=O)c1c(O)c(C)c(O)c(Cc2c(O)c3c(c(C(=O)/C=C/c4ccccc4)c2O)OC(C)(C)C=C3)c1O,-5.95% (inactive),
CC1(C)S[C@@H]2[C@H](N)C(=O)N2[C@H]1C(=O)O,-2.7% [at 20.6 µM] (inactive),
C[C@@H](CO)NC(=O)[C@@H]1C=C2c3cccc4[nH]cc(c34)C[C@H]2N(C)C1,2.58% (inactive),
CO[C@H]1CC=C2CCN3CCC4=C(CC(=O)OC4)[C@]23C1,20.6% (inactive),
Oc1ccc2c3c1O[C@H]1c4[nH]c5ccccc5c4C[C@@]4(O)C(C2)N(CC2CC2)CCC314 (stereo not given in full),,0.794 µM (active)
CCOP(=O)(OCC)O/C(=C/Cl)c1ccc(Cl)cc1Cl,-0.198% (inactive),
CC(C)CCC(=O)O[C@H]1CC[C@H]2[C@@H]3CCC4=CC(=O)CC[C@]4(C)[C@H]3CC[C@]12C,,25.1 µM (active)
O=[N+]([O-])c1cc(I)c(O)c(I)c1,-15.6% (inactive),
C=CCC1(C(C)CCC)C(=O)N=C(S)NC1=O (stereo not given),-5.95% (inactive),
C=CCN1C[C@@H](C)N([C@H](c2ccc(C(=O)N(CC)CC)cc2)c2cccc(OC)c2)C[C@@H]1C,,4.47 µM (active)
C=CCN=C=S,,inactive
COc1ccc2c(c1OC)C(=O)OC2C1c2cc3c(cc2CCN1C)OCO3 (stereo not given),,15.8 µM (active) and inactive
CC(=O)O[C@H]1C[C@H](O[C@H]2[C@@H](O)C[C@H](O[C@H]3[C@@H](O)C[C@H](O[C@H]4CC[C@@]5(C)[C@H](CC[C@@H]6[C@@H]5C[C@@H](O)[C@]5(C)[C@@H](C7=CC(=O)OC7)CC[C@]65O)C4)O[C@@H]3C)O[C@@H]2C)O[C@H](C)[C@H]1O[C@@H]1O[C@H](CO)[C@@H](O)[C@H](O)[C@H]1O,-13.7% (inactive),
Clc1ccccc1Cl,,inactive
[O]=[Cd],,inactive
Cn1sc(Cl)cc1=O,6.44% (inactive),
CC(=O)O[C@H]1CC[C@@]2(C)C(=CC[C@@H]3[C@@H]2CC[C@]2(C)C(=O)CC[C@@H]32)C1,-3.11% [at 20.6 µM] (inactive),

SMILES,"activity change, negative = inhibition",Potency
CC(=O)OC1CN2CCC1CC2 (stereo not given),13.1% (inactive),
CC1CCC(C(C)C)C(OC(=O)c2ccccc2N)C1 (stereo not given),-9.37% (inactive),
CCCC(=O)OC(C(Cl)(Cl)Cl)P(=O)(OC)OC (stereo not given),26.9% (inactive),
CCCN(CCC)C1CCc2cccc(O)c2C1 (stereo not given),1.58% (inactive),
CCN(CC)CCO[C@H]1CC[C@@]2(C)C(=CC[C@@H]3[C@@H]2CC[C@]2(C)C(=O)CC[C@@H]32)C1,-6.96% (inactive),
N#CC(C#N)=Cc1cc(O)c(O)c(O)c1,2.09% (inactive),
COc1ccc2[nH]cc(CCN)c2c1,0.471% (inactive),
Nc1ccc(CCN2CCN(c3cccc(C(F)(F)F)c3)CC2)cc1,,2.24 µM (active)
O=S1(=O)N(CCN2CC=C(c3c[nH]c4cc(F)ccc34)CC2)c2cccc3c2N1CCC3,,7.08 µM (active)
CCNC1(c2cccs2)CCCCC1=O (stereo not given),10.3% [at 20.6 µM] (inactive),
CC(=O)OO,0.147% (inactive),
C[Se]C[C@H](N)C(=O)O,0.222% (inactive),
N#CC1(N2CCCCC2)CCCCC1,-12.8% (inactive),
CCCC(C)(COC(N)=O)COC(=O)NC1CC1 (stereo not given),0.412% (inactive),
CCCCCCC(=O)O[C@H]1CC[C@H]2[C@@H]3CC[C@H]4CC(=O)C=C(C)[C@]4(C)[C@H]3CC[C@]12C,,14.1 µM (active)
Oc1cc(Cl)c(Cl)cc1Cl,,inactive
S=C=S,,inactive
C=CC[C@]1(O)CC[C@H]2[C@@H]3CCC4=CCCC[C@@H]4[C@H]3CC[C@@]21C,-15.7% (inactive),
CC(=O)Oc1ccc2c3c1O[C@H]1[C@@H](OC(C)=O)C=C[C@H]4[C@@H](C2)N(C)CC[C@@]341,16.8% (inactive),
CCC1(CC)C(=O)NC(=O)N(C)C1=O,8.79% (inactive),
